Binding signal data for 6 sequences are collected here from article PMC8384837, “Expanding the binding specificity for RNA recognition by a PUF domain”.

The first test deals with PUM1 PUF domain R4-PHV (Homo sapiens, UniProt Q14671 828-1176, N971P;Q975V). In words: yeast three-hybrid, YBZ-1, SC-Leu-His + 0.5 mM 3-AT, 4 days. To be noted: tags: N-Gal4 AD-HA kept; label: inside an RPR1-promoter hybrid RNA with tandem MS2 sites; ssRNA. The procedure, abridged: (§1)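 A centromeric plasmid in strain YBZ-1 co-expressed Pumilio-1 PUF domain libraries, randomized at the three base-contacting residues of each repeat, with matching RNA elements; the strain carries a LexA–MS2 coat fusion and a HIS3 reporter. After four days on SC-Leu (input) or SC-Leu-His + 0.5 mM 3-AT (selection), the repeat regions were PCR-amplified and Illumina-sequenced. The interaction score is the log change in variant frequency from input to selection, using log2 and a pseudocount of 1 where absent.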
“GGCUAGAACUAGUGGAUCCCCCGGCGCCCGGCGGCUCGAGCCCGGGUAAGUGUAUAUAGUCUGCAUGCCGCCGGGCGCCAUGCCUGCAGGUCGACUCUAGAAAACAUG”: the binding signal was 7.14 log2 enrichment (interaction score). Consider “GGCUAGAACUAGUGGAUCCCCCGGCGCCCGGCGGCUCGAGCCCGGGUAAGUGUAAAUAGUCUGCAUGCCGCCGGGCGCCAUGCCUGCAGGUCGACUCUAGAAAACAUG”, for which the binding signal is 4.46 log2 enrichment (interaction score).

Take “GGCUAGAACUAGUGGAUCCCCCGGCGCCCGGCGGCUCGAGCCCGGGUAAGUGUACAUAGUCUGCAUGCCGCCGGGCGCCAUGCCUGCAGGUCGACUCUAGAAAACAUG”: the binding signal was 4.96 log2 enrichment (interaction score).

In the next test the target is PUM1 PUF domain R3-SPR (Homo sapiens, UniProt Q14671 828-1176, C935S;R936P;Q939R). The description is as above. Particulars: tags: N-Gal4 AD-HA kept; label: inside an RPR1-promoter hybrid RNA with tandem MS2 sites; ssRNA. The procedure, abridged: as §1
As to “GGCUAGAACUAGUGGAUCCCCCGGCGCCCGGCGGCUCGAGCCCGGGUAAGUGUAAAUAGUCUGCAUGCCGCCGGGCGCCAUGCCUGCAGGUCGACUCUAGAAAACAUG”, the binding signal is 0.25 log2 enrichment (interaction score). “GGCUAGAACUAGUGGAUCCCCCGGCGCCCGGCGGCUCGAGCCCGGGUAAGUGUAAGUAGUCUGCAUGCCGCCGGGCGCCAUGCCUGCAGGUCGACUCUAGAAAACAUG”: the binding signal was 1.77 log2 enrichment (interaction score). Consider “GGCUAGAACUAGUGGAUCCCCCGGCGCCCGGCGGCUCGAGCCCGGGUAAGUGUAACUAGUCUGCAUGCCGCCGGGCGCCAUGCCUGCAGGUCGACUCUAGAAAACAUG”, for which the binding signal is 1.77 log2 enrichment (interaction score).

Regarding “GGCUAGAACUAGUGGAUCCCCCGGCGCCCGGCGGCUCGAGCCCGGGUAAGUGUAAUUAGUCUGCAUGCCGCCGGGCGCCAUGCCUGCAGGUCGACUCUAGAAAACAUG”, the binding signal was 3.06 log2 enrichment (interaction score).
